Data reported in the supplement of paper PMC11732987, “Enantioselective OTUD7B fragment discovery through chemoproteomics screening and high-throughput optimisation” (Communications Chemistry, 2025).

UniProt Q8TE49, sequence (Q8TE49 whole entry): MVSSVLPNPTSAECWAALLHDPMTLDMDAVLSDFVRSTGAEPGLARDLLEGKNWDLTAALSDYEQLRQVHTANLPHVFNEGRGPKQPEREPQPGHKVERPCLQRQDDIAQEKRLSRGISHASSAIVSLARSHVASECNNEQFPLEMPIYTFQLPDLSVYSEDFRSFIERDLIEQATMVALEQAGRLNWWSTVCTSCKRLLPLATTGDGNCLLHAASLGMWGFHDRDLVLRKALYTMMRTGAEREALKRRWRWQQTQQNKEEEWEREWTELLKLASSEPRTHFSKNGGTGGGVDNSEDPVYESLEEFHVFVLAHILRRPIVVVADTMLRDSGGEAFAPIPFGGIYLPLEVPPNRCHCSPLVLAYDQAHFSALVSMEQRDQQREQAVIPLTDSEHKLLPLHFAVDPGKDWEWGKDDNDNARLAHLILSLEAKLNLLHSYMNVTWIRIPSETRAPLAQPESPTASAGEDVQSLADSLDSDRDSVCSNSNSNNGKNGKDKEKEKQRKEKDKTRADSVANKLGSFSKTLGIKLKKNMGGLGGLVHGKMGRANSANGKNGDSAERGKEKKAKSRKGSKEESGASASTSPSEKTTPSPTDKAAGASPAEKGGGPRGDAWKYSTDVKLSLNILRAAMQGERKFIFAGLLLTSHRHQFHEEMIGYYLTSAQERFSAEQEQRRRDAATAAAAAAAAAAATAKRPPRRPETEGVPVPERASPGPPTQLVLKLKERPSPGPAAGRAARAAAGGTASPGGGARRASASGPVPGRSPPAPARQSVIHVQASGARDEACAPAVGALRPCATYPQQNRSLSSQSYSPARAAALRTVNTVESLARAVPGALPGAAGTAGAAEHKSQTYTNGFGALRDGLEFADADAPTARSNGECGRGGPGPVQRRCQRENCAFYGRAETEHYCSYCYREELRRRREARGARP
UniProt P51665, sequence (P51665 whole entry): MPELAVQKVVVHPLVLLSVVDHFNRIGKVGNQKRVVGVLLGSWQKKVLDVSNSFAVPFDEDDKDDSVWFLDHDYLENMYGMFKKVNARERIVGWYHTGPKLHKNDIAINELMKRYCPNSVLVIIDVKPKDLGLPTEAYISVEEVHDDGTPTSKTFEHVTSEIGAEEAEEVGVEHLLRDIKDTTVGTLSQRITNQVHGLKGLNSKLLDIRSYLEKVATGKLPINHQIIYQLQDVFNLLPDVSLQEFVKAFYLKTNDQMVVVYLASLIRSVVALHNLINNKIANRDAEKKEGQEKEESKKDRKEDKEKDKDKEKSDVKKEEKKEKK
UniProt Q9P2H5, sequence (Q9P2H5 whole entry): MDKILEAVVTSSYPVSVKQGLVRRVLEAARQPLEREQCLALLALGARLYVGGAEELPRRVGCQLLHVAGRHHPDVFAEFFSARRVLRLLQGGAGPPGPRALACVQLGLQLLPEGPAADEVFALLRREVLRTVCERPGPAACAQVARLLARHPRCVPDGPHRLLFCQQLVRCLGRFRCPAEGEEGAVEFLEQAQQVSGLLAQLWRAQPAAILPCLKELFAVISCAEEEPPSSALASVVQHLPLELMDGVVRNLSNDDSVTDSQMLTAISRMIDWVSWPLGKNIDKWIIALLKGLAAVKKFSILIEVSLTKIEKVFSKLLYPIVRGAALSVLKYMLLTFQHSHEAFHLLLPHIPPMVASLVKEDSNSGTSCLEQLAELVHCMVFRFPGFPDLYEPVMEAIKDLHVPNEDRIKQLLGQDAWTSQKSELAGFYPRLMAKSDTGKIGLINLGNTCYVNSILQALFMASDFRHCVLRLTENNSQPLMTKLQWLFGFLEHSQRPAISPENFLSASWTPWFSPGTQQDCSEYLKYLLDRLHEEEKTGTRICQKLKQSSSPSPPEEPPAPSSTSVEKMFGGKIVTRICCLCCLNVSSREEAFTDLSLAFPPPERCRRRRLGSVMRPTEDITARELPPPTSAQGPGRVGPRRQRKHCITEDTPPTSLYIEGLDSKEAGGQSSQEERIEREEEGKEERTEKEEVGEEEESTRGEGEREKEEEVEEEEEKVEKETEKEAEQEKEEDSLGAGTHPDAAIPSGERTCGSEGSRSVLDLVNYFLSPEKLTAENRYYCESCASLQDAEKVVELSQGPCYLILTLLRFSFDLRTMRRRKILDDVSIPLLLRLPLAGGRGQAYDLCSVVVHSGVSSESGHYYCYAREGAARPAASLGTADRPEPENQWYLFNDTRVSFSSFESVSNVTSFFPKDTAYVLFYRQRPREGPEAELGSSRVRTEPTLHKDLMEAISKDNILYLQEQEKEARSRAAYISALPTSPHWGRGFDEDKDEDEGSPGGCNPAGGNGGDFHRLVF
UniProt Q53GS9, sequence (Q53GS9 whole entry): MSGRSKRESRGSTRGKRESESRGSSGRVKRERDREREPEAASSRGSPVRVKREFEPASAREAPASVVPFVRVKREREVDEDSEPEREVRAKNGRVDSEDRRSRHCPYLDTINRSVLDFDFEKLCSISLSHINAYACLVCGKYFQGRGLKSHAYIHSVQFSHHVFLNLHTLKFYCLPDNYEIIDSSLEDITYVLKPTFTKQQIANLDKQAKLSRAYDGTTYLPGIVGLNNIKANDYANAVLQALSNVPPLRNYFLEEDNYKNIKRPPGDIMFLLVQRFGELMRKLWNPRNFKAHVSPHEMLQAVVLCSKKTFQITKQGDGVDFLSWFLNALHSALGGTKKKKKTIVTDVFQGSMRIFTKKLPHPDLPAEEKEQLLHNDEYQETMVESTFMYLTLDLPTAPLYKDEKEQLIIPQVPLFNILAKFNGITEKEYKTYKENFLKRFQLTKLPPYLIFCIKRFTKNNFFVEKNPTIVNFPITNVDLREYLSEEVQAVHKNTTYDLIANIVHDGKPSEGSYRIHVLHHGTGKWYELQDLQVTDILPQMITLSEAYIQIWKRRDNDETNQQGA
UniProt O94966, sequence (O94966 whole entry): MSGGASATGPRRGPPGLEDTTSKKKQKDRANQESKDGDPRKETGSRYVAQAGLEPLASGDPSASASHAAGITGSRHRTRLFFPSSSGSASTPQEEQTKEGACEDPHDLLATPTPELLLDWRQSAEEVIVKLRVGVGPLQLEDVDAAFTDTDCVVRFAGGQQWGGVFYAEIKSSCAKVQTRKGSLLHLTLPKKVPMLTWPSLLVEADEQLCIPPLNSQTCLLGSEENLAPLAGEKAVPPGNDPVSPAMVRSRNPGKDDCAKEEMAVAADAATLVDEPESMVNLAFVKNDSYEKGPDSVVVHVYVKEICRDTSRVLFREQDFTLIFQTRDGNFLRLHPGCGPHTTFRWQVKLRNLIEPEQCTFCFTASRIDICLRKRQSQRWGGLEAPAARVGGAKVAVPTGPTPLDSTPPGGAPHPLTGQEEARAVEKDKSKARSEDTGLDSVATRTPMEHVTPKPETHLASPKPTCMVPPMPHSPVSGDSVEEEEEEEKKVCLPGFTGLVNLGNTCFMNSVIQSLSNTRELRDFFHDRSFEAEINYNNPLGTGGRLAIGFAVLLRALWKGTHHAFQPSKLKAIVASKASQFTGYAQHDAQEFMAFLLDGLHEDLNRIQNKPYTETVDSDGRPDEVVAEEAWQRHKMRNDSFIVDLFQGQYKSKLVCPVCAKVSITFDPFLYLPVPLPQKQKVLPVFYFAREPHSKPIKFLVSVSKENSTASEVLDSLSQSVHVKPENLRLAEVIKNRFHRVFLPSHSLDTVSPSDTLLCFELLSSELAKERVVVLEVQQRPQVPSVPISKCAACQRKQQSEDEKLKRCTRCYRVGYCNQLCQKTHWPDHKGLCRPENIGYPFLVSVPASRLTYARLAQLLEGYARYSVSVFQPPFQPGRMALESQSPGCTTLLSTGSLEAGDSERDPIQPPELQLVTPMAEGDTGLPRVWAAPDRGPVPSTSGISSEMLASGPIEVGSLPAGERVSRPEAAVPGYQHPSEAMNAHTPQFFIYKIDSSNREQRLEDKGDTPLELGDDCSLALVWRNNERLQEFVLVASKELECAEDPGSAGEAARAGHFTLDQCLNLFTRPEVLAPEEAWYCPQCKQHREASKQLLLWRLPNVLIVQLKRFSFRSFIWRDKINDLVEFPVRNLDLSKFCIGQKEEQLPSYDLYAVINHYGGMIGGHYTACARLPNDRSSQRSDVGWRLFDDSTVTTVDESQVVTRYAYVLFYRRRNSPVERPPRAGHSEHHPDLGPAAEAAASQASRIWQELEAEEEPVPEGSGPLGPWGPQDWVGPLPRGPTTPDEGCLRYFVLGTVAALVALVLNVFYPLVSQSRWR
UniProt P45974, sequence (P45974 whole entry): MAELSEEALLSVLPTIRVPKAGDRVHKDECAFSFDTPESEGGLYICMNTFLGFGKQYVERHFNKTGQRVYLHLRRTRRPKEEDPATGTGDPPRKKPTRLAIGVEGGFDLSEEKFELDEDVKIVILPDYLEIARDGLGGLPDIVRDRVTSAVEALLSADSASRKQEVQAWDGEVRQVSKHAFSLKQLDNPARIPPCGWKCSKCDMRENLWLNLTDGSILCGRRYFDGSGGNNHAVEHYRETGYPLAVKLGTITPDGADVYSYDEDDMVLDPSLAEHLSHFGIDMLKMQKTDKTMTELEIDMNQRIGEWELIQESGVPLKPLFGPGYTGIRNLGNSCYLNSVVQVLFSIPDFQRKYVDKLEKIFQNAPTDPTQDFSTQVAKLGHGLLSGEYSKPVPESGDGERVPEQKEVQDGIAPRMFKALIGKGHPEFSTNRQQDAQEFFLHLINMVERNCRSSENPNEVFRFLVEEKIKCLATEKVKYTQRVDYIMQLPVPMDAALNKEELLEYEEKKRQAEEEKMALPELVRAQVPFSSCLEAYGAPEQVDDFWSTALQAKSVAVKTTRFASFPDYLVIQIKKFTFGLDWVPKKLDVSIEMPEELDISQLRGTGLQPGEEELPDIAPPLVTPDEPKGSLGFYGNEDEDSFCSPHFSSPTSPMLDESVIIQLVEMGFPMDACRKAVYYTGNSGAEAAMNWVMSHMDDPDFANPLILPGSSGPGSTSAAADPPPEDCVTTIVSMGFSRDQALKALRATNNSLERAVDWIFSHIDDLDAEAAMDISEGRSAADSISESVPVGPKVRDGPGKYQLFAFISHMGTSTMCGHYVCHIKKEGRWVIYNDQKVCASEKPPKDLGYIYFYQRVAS

The targets below were run with ClCC(=O)NC(C1CC1)C1CC1 (assay: log2 ratio of Biotin-Ahx-Ub-VS probe labelling (fragment/DMSO); higher = less target engagement (more negative = stronger competition), active = hit call of the paper (q ≤ 0.05, log2 ratio ≤ -1)). Details: compound concentration: 200 uM; treatment time: 3 h.
Procedure: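 Competitive ABPP in HEK293T cell lysate. Lysates were treated with each chloroacetamide fragment at 200 µM for 3 h, then with Biotin-Ahx-Ub-VS (0.5 µM, 1 h), NeutrAvidin-enriched and analysed by diaPASEF LC-MS/MS. Protein LFQ was median-normalised; average log2 ratio is fragment/DMSO from an unpaired t-test (n=3 treated, n=44 DMSO). Hits: q ≤ 0.05, log2 ratio ≤ -1, unique peptides ≥ 2.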
For COPS5 (UniProt Q92905), the “log2 ratio of Biotin-Ahx-Ub-VS probe labelling” value (shortened to “log2 ratio”) was -0.232 (inactive).
In the case of USP5 (UniProt P45974), the “log2 ratio” value is reported as -0.319 (inactive).
For USP7 (UniProt Q93009), the “log2 ratio” value was -0.307 (inactive).
USP14 (UniProt P54578) was tested, and the “log2 ratio” value was -0.411 (inactive).
ALG13 (UniProt Q9NP73) was tested, and the “log2 ratio” value was 0.189 (inactive).
ATXN3 (UniProt P54252) was tested, and the “log2 ratio” value was 0.0786 (inactive).
In the case of EIF3H (UniProt O15372), the “log2 ratio” value is reported as -0.0951 (inactive).
With YOD1 (UniProt Q5VVQ6) the “log2 ratio” value was -0.0299 (inactive).
In the case of USP22 (UniProt Q9UPT9), the “log2 ratio” value is reported as -0.16 (inactive).
For USP34 (UniProt Q70CQ2), the “log2 ratio” value was -0.194 (inactive).
USP47 (UniProt Q96K76) was tested, and the “log2 ratio” value was -0.205 (inactive).
With USP16 (UniProt Q9Y5T5) the “log2 ratio” value was -0.253 (inactive).
With USP39 (UniProt Q53GS9) the “log2 ratio” value was -0.194 (inactive).
In the case of UniProt Q9P2H5, the “log2 ratio” value is reported as -0.0753 (inactive).
With FAM105A (UniProt Q9NUU6) the “log2 ratio” value was -0.0106 (inactive).
In the case of OTUD7B (UniProt Q6GQQ9), the “log2 ratio” value is reported as -1.44 (active).
In the case of USP4 (UniProt Q13107), the “log2 ratio” value is reported as -0.162 (inactive).
For PRPF8 (UniProt Q6P2Q9), the “log2 ratio” value was 0.0738 (inactive).
In the case of USP48 (UniProt Q86UV5), the “log2 ratio” value is reported as 0.01 (inactive).
With EIF3F (UniProt O00303) the “log2 ratio” value was -0.0875 (inactive).
For UniProt P51784, the “log2 ratio” value was -0.304 (inactive).
USP8 (UniProt P40818) was tested, and the “log2 ratio” value was -0.0528 (inactive).
UniProt Q8TE49 was tested, and the “log2 ratio” value was -0.531 (inactive).
USP42 (UniProt Q9H9J4) was tested, and the “log2 ratio” value was -0.0349 (inactive).
USP15 (UniProt Q9Y4E8) was tested, and the “log2 ratio” value was -0.268 (inactive).
With PSMD7 (UniProt P51665) the “log2 ratio” value was -0.0309 (inactive).
In the case of USP25 (UniProt Q9UHP3), the “log2 ratio” value is reported as -0.502 (inactive).
In the case of UniProt Q5T2D3, the “log2 ratio” value is reported as -0.0205 (inactive).
In the case of VCPIP1 (UniProt Q96JH7), the “log2 ratio” value is reported as -0.276 (inactive).
In the case of UCHL1 (UniProt P09936), the “log2 ratio” value is reported as -1.28 (active).
USP54 (UniProt Q70EL1) was tested, and the “log2 ratio” value was -0.749 (inactive).
UniProt Q9UGI0 was tested, and the “log2 ratio” value was -0.0131 (inactive).
For OTUD5 (UniProt Q96G74), the “log2 ratio” value was -0.0756 (inactive).
USP10 (UniProt Q14694) was tested, and the “log2 ratio” value was -0.045 (inactive).
USP19 (UniProt O94966) was tested, and the “log2 ratio” value was -0.198 (inactive).
With BAP1 (UniProt Q92560) the “log2 ratio” value was -0.654 (inactive).
With UniProt O00487 the “log2 ratio” value was -0.179 (inactive).
With UniProt O00507 the “log2 ratio” value was -0.0912 (inactive).
With USP28 (UniProt Q96RU2) the “log2 ratio” value was -0.446 (inactive).
OTUB1 (UniProt Q96FW1) was tested, and the “log2 ratio” value was 0.0718 (inactive).
